Laboratory results taken from article PMC4336329 (PLoS ONE, 2015).
Out of some 310,000 compounds screened, about 14,000 (4.5%) showed an effect of 50% or more. The effect is printed as a negative number. The full list was thinned out, with strong results kept by preference.

target: human ether-à-go-go-related gene (hERG) potassium channel (human, UniProt Q12809); experiment: primary screen, population patch clamp on CHO cells stably expressing hERG; higher = less effect of the substance
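Also: peak tail current of the secondary pulse compared with the same well before compound.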

human ether-à-go-go-related gene (hERG) potassium channel, sequence (Q12809 whole entry, looked up): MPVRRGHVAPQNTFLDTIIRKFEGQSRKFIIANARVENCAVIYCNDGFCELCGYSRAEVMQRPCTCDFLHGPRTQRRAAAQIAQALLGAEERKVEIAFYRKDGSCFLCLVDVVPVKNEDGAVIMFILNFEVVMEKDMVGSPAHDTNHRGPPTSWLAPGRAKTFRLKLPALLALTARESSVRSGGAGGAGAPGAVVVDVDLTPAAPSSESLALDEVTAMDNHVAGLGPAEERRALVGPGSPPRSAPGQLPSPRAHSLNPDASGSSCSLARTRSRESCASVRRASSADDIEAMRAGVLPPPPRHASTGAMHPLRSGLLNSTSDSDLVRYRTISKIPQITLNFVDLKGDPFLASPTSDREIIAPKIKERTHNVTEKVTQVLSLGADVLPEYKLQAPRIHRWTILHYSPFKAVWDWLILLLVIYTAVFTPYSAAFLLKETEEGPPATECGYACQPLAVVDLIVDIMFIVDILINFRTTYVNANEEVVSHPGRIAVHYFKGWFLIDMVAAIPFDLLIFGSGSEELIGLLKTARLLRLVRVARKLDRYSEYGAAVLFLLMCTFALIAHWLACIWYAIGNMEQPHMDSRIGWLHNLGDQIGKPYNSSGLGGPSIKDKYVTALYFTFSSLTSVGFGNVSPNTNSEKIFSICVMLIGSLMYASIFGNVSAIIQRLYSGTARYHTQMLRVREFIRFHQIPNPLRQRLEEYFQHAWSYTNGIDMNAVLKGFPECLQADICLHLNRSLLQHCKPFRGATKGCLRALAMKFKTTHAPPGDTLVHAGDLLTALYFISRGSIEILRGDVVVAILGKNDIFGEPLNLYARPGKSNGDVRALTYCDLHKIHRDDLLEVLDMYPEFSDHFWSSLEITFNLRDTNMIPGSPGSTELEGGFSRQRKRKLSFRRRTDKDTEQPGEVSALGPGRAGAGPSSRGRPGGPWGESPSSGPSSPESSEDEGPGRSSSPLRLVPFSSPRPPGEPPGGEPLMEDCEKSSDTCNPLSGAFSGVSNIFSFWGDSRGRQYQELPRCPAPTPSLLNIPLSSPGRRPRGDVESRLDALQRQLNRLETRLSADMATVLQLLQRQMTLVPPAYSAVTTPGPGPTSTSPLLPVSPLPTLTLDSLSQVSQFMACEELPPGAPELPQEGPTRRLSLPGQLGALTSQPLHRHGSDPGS

SMILES | hERG current change (%, negative = inhibition) at 10uM [%]
Cc1ccccc1-c1noc(CCC(=O)NCc2ccco2)n1 | -2.05
Cc1[nH][nH]c(=O)c1N=Nc1ccc(Cl)cc1 | 2.19
Cc1ccc2oc(C(=O)N3CCN(CCO)CC3)c(C)c2c1 | 13.7
CCCN(CC(=O)Nc1ccccc1OC)C(=O)Cc1ccc2c(c1)CCC2 | -18.1
Cc1cc(COC(=O)C2N3C(=O)[C@@H](NC(=O)COc4ccccc4)[C@H]3SC2(C)C)on1 (stereo partly shown) | -56.2
Cc1cc(CN(C)C(=O)C2CCC(=O)N(CCc3cccc(F)c3)C2)on1 (stereo not shown) | 9.94
CCCCCN(C(=O)CCC(=O)OCC(=O)N(CC#N)c1ccccc1)c1c(N)n(CCCC)c(=O)[nH]c1=O | -0.196
O=C(CN1CCOCC1)Nc1ccc(Cl)cn1 | 20.6
COc1cccc(NC(=O)CSc2ccc3nnc(-c4ccccn4)n3n2)c1 | -47.3
Cc1ccc(NC(=O)CSc2nc3ccccc3c(=O)n2CCCN2CCCCC2)cc1C | -71.9
COc1cc(/C=C/c2[nH]c(=O)[nH]c(=O)c2[N+](=O)[O-])cc(OC)c1O | 7.26
CCN(CC)CCCNC(=O)c1ccc(N2CCCCC2)c(NS(=O)(=O)c2ccc(C)cc2)c1 | -69.2
CN(CCn1ccnc1)Cc1cn(Cc2ccccc2)nc1-c1ccc2c(c1)OCO2 | -23.2
O=C(N=C1SC2CS(=O)(=O)CC2N1c1ccc(Cl)cc1Cl)C1CC1 (stereo not shown) | -7.48
CC(=C/C(=O)O)/C(=C/c1ccccc1)C(=O)O | 15.6
CCCN(CC(=O)Nc1ccccc1C)C(=O)c1ccc(N2CCCCC2)c([N+](=O)[O-])c1 | -43.7
COc1ccc(CN2CCN(Cc3cc4ccccc4o3)CC2CCO)c(F)c1 (stereo not shown) | -60.9
CCOC(=O)c1c(NC(=O)CSc2nnc(C)s2)sc2c1CCC(C)C2 (stereo not shown) | 21.5
CN1CCN(c2ccc(Cl)cc2NC(=O)CN2C(=O)NC(C)(c3ccccc3)C2=O)CC1 (stereo not shown) | -23.7
COc1ccc(OC)c(S(=O)(=O)N2CCN(Cc3ccccc3)CC2)c1 | 2.05
O=Cc1cc([N+](=O)[O-])ccc1N1CCN(Cc2ccc3c(c2)OCO3)CC1 | -67.5
O=C(CCC(=O)c1ccc(F)cc1)Nc1ccccc1Cl | 1.71

SMILES | hERG current change (%, negative = inhibition) at 10uM [%]
CCN(C(=O)c1ccc(C)c(Br)c1)c1ccccc1 | -20.5
COc1ccc(C(=O)NCCSc2ccc(C)cc2)cc1 | -11
CCOC(=O)Cc1csc(NC(=O)CCNS(=O)(=O)c2ccc3c(c2)CCC(=O)N3)n1 | 9.62
CCC(Oc1ccccc1)C(=O)N(Cc1ccccc1)c1ccccn1 (stereo not shown) | -6.96
CC(C)N(Cc1nc(-c2ccc(Cl)cc2)no1)Cc1nccn1C | -50.4
Cc1nc([N+](=O)[O-])cn1CC(O)c1ccc(-c2ccccc2)cc1 (stereo not shown) | -44.3
COc1ccc(CC2(CO)CCN(Cc3cc4ccccc4o3)CC2)cc1 | -52.2
CC(=O)c1cccc(CN2CCN(CC(C)C)C(CCO)C2)c1 (stereo not shown) | 5.29
COc1ccc(C(=O)C2CCCN(Cc3cnc(C)s3)C2)cc1OC (stereo not shown) | -5.12
C=CCn1c(=O)c2ccccc2n2c(SCC(=O)Nc3sc(C(=O)N(CC)CC)c(C)c3C(=O)OCC)nnc12 | -52.3
CCn1nc(NS(=O)(=O)c2ccccc2)c2cc3cc(C)ccc3nc21 | 3.38
COc1ccccc1N1CCN(C(=O)c2sc3nc(-c4ccccc4)cn3c2C)CC1 | -35
CC(C)CN(CC(C)C)c1ccc(C=C2C(=O)NC(=S)NC2=O)cc1[N+](=O)[O-] | 9.99
CNC(=O)c1ccc(OCc2ccccc2)c(OC)c1 | 3.11
CCc1ccc2nc(N(CCCN(C)C)C(=O)c3ccc(S(=O)(=O)N(C)C4CCCCC4)cc3)sc2c1.Cl | 8.35
CC(C)c1nc(N2CCOCC2)c(C#N)c2c1COC(C)(C)C2 | 9.56
COc1cccc(-c2cc(C(F)(F)F)nc(-n3ccc([N+](=O)[O-])n3)n2)c1 | -6.33
CN(C)S(=O)(=O)c1ccc(C(=O)NCC2(N3CCCCC3)CCCCC2)cc1 | -1.46
COc1cc2c3cc1Oc1cc(ccc1O)C[C@@H]1c4c(cc(OC)c(O)c4Oc4ccc(cc4)C[C@H]3N(C)CC2)CCN1C | -37
CCc1ccc(NC(=O)CC2C(=O)N(c3ccc(C)cc3)C(=O)N2CCc2ccncc2)cc1 (stereo not shown) | -55.8
O=C(NCc1ccccc1)c1cc(S(=O)(=O)N2CCCCC2)ccc1N1CCOCC1 | -20.1
O=C(CN1CCN(Cc2ccc(Cl)cc2)CC1)N/N=C/c1ccccc1F | -68.7

SMILES | hERG current change (%, negative = inhibition) at 10uM [%]
CCn1c(=O)cc(SCC(=O)NCCCN2CCN(c3ccccc3F)CC2)c2ccccc21 | -62.2
COCCCNC(=O)c1ccc2c(=O)n(Cc3ccccc3OC)c(=S)[nH]c2c1 | 6.43
CN(c1ccccc1)S(=O)(=O)c1ccc(C(=O)Nc2ccncc2)cc1 | -9.83
CCOc1ccccc1OCCC(=O)OCC(=O)c1ccc[nH]1 | -16.2
Cc1nc(N)nc(COc2ccccc2)n1 | 16.6
CS(=O)(=O)NNC(=O)Cn1nnc(-c2ccc(OCc3ccccc3Cl)cc2)n1 | 18
CN(C)CCCNc1nc(-c2ccccc2)nc2ccccc12.Cl | -13.5
O=C(CSc1ccc2ccccc2c1)NC1CCCc2ccccc21 (stereo not shown) | 8.2
Cc1c(CCOC(=O)C23CC4CC(CC(C)(C4)C2)C3)sc[n+]1Cc1ccccc1.[Cl-] | -34.5
O=C(/C=C/c1ccc2c(c1)OCO2)Nc1nc(-c2ccc(F)cc2F)cs1 | 9.08
CCCNC(=O)c1onc(CSc2ccc(F)cc2)c1C(=O)NCC1CC1 | -62.7
O=S(=O)(Nc1ccc(Cl)nn1)c1ccccc1 | 12.7
Cc1ccc(C(=O)N/C(=C/c2cccs2)C(=O)NCc2ccco2)cc1 | -15.8
Cc1cccc(C)c1NC(=S)N(CCCN1CCN(C)CC1)Cc1cccs1 | -47.8
Cc1ccc(NC(=O)CNCc2ccccn2)cc1S(=O)(=O)N(C)C | 20.9
N#CC(C#N)=C1C=CC=CN1/C(=C\c1ccco1)C(=O)c1ccc(Cl)cc1 | -36
COc1ccc(C(=O)COC(=O)CN2C(=O)C3C4CCC(C4)C3C2=O)cc1 (stereo not shown) | -17.9
Cc1ccc(NC(=O)c2nc(S(=O)(=O)Cc3ccccc3C)ncc2Cl)cc1C | 2.81
Cc1ccc(C(=O)CCC(=O)N2CCC(C(N)=O)CC2)cc1 | 32
Cc1c(NC(=O)CSc2nnnn2-c2ccc(O)cc2)c(=O)n(-c2ccccc2)n1C | -7.29
Cc1nn(-c2ccccc2)c(N2CCCC2)c1/C=N/NC(=O)c1ccccc1O | -2.88
CCOc1ccc(S(=O)(=O)Nc2ccc(C(=O)N3CC(C)OC(C)C3)cc2)cc1 (stereo not shown) | 0.557

SMILES | hERG current change (%, negative = inhibition) at 10uM [%]
O=C(c1ccc([N+](=O)[O-])cc1)N1CCN(C(=O)c2cccnc2)CC1 | -15.7
COc1ccc2[nH]c3c(c2c1)CCN1C(=O)N([C@@H](C)C(=O)NCc2ccccc2OC)C(=O)[C@]31C | -17.2
O=C1C=C(c2ccccc2)C(=O)N1Nc1ccccc1 | -77.2
O=C(O)c1ccc(Cl)c(S(=O)(=O)Nc2ccc(OCc3ccccc3)cc2)c1 | 7.79
CCCCCCOC(=O)C[N+](C)(C)CCOC1CC2CCC1(C)C2(C)C.[Cl-] (stereo not shown) | -78.1
Cc1ccc(C2CC(c3cccc(NS(C)(=O)=O)c3)=NN2S(C)(=O)=O)cc1 (stereo not shown) | -69.3
Cc1ccc(Cl)cc1N1CCN(S(C)(=O)=O)CC1 | -5.31
Cc1ccc(NCc2n[nH]c(=S)n2-c2ccccc2)cc1 | 15
COc1ccc(CN(C)C(=O)c2oc3ccccc3c2CSC)cc1F | 14.4
Cc1ccc(C(=O)N2CCN(c3ccc(NC(=S)NC(=O)Cc4ccccc4)cc3)CC2)cc1 | -17.1
O=C(COC(=O)Cn1nc(-c2ccccc2)oc1=O)Nc1ccc(F)cc1 | 4.6
COCCN(C(=O)Nc1ccccc1OC)c1nc2ccccc2s1 | 19.9
O=C(CN(CCc1ccccc1)C(=O)c1csnn1)NC1CCCC1 | -4.71
CCOC(=O)c1c(-c2ccccc2)nc2ccc(Cl)cn12 | 30
Cc1cc(CN(C)C(=O)c2ccc(OC3CCN(Cc4ccccn4)CC3)cc2)on1 | -37.7
C#CCOCCOCCOCCNc1nc(N2CCN(C(=O)CCCCCCCCCCNC(=O)[C@@H](CCC(=O)O)n3cc(CCCCCN)nn3)CC2)nc(N2CCN(C(=O)CCCCCCCCCCNC(=O)[C@H](CO)n3cc(CCCSC)nn3)CC2)n1 | 11.9
COc1ccc(NC(=O)CSc2nc3ccccc3c(=O)n2CCC(=O)N2CCCCC2)cc1 | -69.2
COCCn1cnc2c(c1=O)c1nc3ccccc3nc1n2/N=C/c1ccco1 | -7.29
Cl.OCCNc1nc(N2CCCCC2)nc2ccccc12 | -58.2
